# Laboratory results from paper PMC13494018.
# Unmarked numbers belong to inactive results. No rule for the calls is given here.
# B1: design_597_f3dcd2b3-c7aa-4b15-88bc-bbb8d01a18cd_2262_dldesign_0_cycle1_af2pred (protein)
# chain: AEAEEALKAAKAAAAKAKEAADAAIADPATKAAGEKAKKLIEAREKKAEANASDVRVLQSAVEFFNHMAAALKKILA
# B2: design_597_f3dcd2b3-c7aa-4b15-88bc-bbb8d01a18cd_1586_dldesign_0_cycle1_af2pred (protein)
# chain: AAAIEKAKAAVEELLKAAEEALKLAEKDPSYAKYAEEVKKKINKVAKELKEALLADPSVANKLQEARQIATEAEATAKIKK
# B3: design_597_f3dcd2b3-c7aa-4b15-88bc-bbb8d01a18cd_2012_dldesign_0_cycle1_af2pred (protein)
# chain: AEAKKEAAKLSEEAAELAAEAWLKAKKAKPEEAEKYKKAAEYFKEAIKILQAGEDLEKAKALYEKGKALYEEA
# B4: design_597_f3dcd2b3-c7aa-4b15-88bc-bbb8d01a18cd_2160_dldesign_0_cycle1_af2pred (protein)
# chain: NATEIYREGREKAKELAKKGGKLVKDGEEFARRLVAAANTYFADPEEGEKQLDELIKEAEKESPEAAKIAKEVLKAAKEYLKKLDEEG
# B5: design_597_f3dcd2b3-c7aa-4b15-88bc-bbb8d01a18cd_2332_dldesign_0_cycle1_af2pred (protein)
# chain: SVVEEVKEEAKKAIEEGKKGDAGTAAALGYEAKALAEQKAKLYPEEAEELKKIAEEVKKEAKEIAEKKLKEKKAA
# B6: design_597_f3dcd2b3-c7aa-4b15-88bc-bbb8d01a18cd_2077_dldesign_0_cycle1_af2pred (protein)
# chain: EIKKLAAEAFDYYYEAKAMADALKADKNGKEAAKKIEELAKKIKEYGKKILETKDLKEAKKLYEEAKKLYEEAVKIFDEFAK
# B7: design_597_f3dcd2b3-c7aa-4b15-88bc-bbb8d01a18cd_2241_dldesign_0_cycle1_af2pred (protein)
# chain: EAAAIAKEAAAVAEEAAKKEEDPGKAEALKKAAKRIKAAAAGTKFEIASAVASAAEQAEWVGYPKEVVDKLEAKAEKIEKA
# B8: design_597_f3dcd2b3-c7aa-4b15-88bc-bbb8d01a18cd_1746_dldesign_0_cycle1_af2pred (protein)
# chain: SLKTKALAEAGRAIALSDSVISALPDSELAKKAKEIKKKAEEAMEKAEKGEKLEEALKEAKKLKEEAKKLRKEAEKEKKA
# B9: design_597_f3dcd2b3-c7aa-4b15-88bc-bbb8d01a18cd_2339_dldesign_0_cycle1_af2pred (protein)
# chain: AKALRYAGRAEIYMELAETAAKLAIEAAKKDPAEGKKYLEKMKEKVKKAVELAEKADPALAKEYEAKGKELIEKAEKAIKAQIEKA
# B10: design_598_15ab41e9-cad4-4381-8935-81f74b313fe8_72_dldesign_0_cycle1_af2pred (protein)
# chain: SELVKKASDLYRELVRKAREVAEKAGKAGDPEEAKKLAGDAVWAAQENVEEGIKIAKELGKKTGVEKEVEEFIKLMKEYAKALEEVSN
# B11: design_597_f3dcd2b3-c7aa-4b15-88bc-bbb8d01a18cd_1306_dldesign_0_cycle1_af2pred (protein)
# chain: GKMKEDEEKLKEIEKEAKKAIEEAKKLAKEDPKKGAEYAKKASKEITERGTELGKTMSPEVRKKLAEVVQKAREELTEIAFKAR
# B12: design_597_f3dcd2b3-c7aa-4b15-88bc-bbb8d01a18cd_1339_dldesign_0_cycle1_af2pred (protein)
# chain: AEAEKYKKEAEKALKELEEIAKKYPSSTKIQANYESAKEYFEHNEQAAKLNPEKAAEAYKKAYEYAKRKLEEAKKIAEELEKKE
# B13: design_597_f3dcd2b3-c7aa-4b15-88bc-bbb8d01a18cd_1491_dldesign_0_cycle1_af2pred (protein)
# chain: DEGEKLKKEFKEEIEEVAKEAKELVKEGVSPKVAARLVENTAEVLIKEAEKHKEGEEIKKAVKEEAEKKKEEILKL
# B14: design_597_f3dcd2b3-c7aa-4b15-88bc-bbb8d01a18cd_925_dldesign_0_cycle1_af2pred (protein)
# chain: HKEENEAMKEILDEFNEAGRKMQEYVKAGKLEEAKKALEEEAKKMLEIGKKAGENALELAEELVEEARRNLEKAIEAAK
# B15: design_598_15ab41e9-cad4-4381-8935-81f74b313fe8_148_dldesign_0_cycle1_af2pred (protein)
# chain: MAEEAKKTSDAIREMVKIAKEAGKEVAGSPEAQKKIAAARDKAMDAVAAGEDPEEQLKKAKEEIEAVVAEEKA
# B16: design_597_f3dcd2b3-c7aa-4b15-88bc-bbb8d01a18cd_1341_dldesign_0_cycle1_af2pred (protein)
# chain: AAAVEAAKAEITKLAAELSAKAFEAKAAASVFPEYKPVYELYKEAAEKAKEGLVLLKALGEKALEEAKKLAEEAKKLAKEGDELEKKL
# B17: design_598_15ab41e9-cad4-4381-8935-81f74b313fe8_121_dldesign_0_cycle1_af2pred (protein)
# chain: MMEKKKKEAEIKRDAAIEQAKTIVEANKDKPFEEILEKVEKSVERFKESIEKIDPEIGKEEGEKARKESEEIVKKASEA
# B18: design_597_f3dcd2b3-c7aa-4b15-88bc-bbb8d01a18cd_2336_dldesign_0_cycle1_af2pred (protein)
# chain: AQAAKVAAALAAAEKRLAISTARAKELAKKNPQAGYEYMEIRTDHMAAALAKVDPAAGAEVKARGAALAAEIKA
# B19: design_597_f3dcd2b3-c7aa-4b15-88bc-bbb8d01a18cd_1536_dldesign_0_cycle1_af2pred (protein)
# chain: SGANAAQEARAEYTAAKQLAKINKKDKEKAAKLLEEAYKKVEELAKKADEEGKKIAEKYAKELKELAKKYLKE
# B20: design_597_f3dcd2b3-c7aa-4b15-88bc-bbb8d01a18cd_1120_dldesign_0_cycle1_af2pred (protein)
# chain: MLAKIARIIADITTATAKLLRKTGPKFVKLTKVLAVLADIIGDLALKTGKEEDIKAGGYALAAAERARHAAEAAE
# B21: design_597_f3dcd2b3-c7aa-4b15-88bc-bbb8d01a18cd_627_dldesign_0_cycle1_af2pred (protein)
# chain: MYKELAENYRKGVRALSRRYRLRAELDPAKAAEYGAEATRERDKLFNASPEEVKKAAEEWAKEEAAVAAEAAALAAAA
# B22: design_598_15ab41e9-cad4-4381-8935-81f74b313fe8_13_dldesign_0_cycle1_af2pred (protein)
# chain: AEKSREEGVKKAEEAAKLAKEAGLEEKAKKIKEAAKKAAKTGTDEDLKELSKTALEAAKLADPEKGAKISELRVEAAGYFELARIQ
# B23: design_598_15ab41e9-cad4-4381-8935-81f74b313fe8_205_dldesign_0_cycle1_af2pred (protein)
# chain: DFKAKADAEATLERAEQAEKAAKKIGEELAKLAEEAKKLAEAGLKSDDPEKREALTKAARELLKELQKLGKEKKEK
# B24: design_597_f3dcd2b3-c7aa-4b15-88bc-bbb8d01a18cd_1026_dldesign_0_cycle1_af2pred (protein)
# chain: MEVVEKMAEEIAKAAEEAGDKVTAALARAVAARAKKEKEISPEEAVKRLGEDAKFMAEDNGNEELAKKIKEIAEKALKEV
# B25: design_598_15ab41e9-cad4-4381-8935-81f74b313fe8_88_dldesign_0_cycle1_af2pred (protein)
# chain: GSAKELAEKLRYVNRKIKEAGELAKELEKAGYPEEAKKLRELAQKARDALMAGDLDAAYKAAKELEEKIKEAKKKLEA
# B26: design_597_f3dcd2b3-c7aa-4b15-88bc-bbb8d01a18cd_1765_dldesign_0_cycle1_af2pred (protein)
# chain: SMEEEKKKKEAEKARKEAEKAIEEIKKNPENKELQTEALAKAYEAKAIDKEVGKEAIKKVREAIKEARKKL
# B27: design_597_f3dcd2b3-c7aa-4b15-88bc-bbb8d01a18cd_2462_dldesign_0_cycle1_af2pred (protein)
# chain: DPLREAAKAAVEAMGKAAKEVGLTKEASELAGLVHEALSAAKAGIHAKEILKEAAEAAKKAAEEYPEAKELFEKVAKEVEKMEKLV
# B28: design_597_f3dcd2b3-c7aa-4b15-88bc-bbb8d01a18cd_2142_dldesign_0_cycle1_af2pred (protein)
# chain: AAAAAAAEAARAEAAKAFTEAIDLAYSDPKYIPILEKTSEDSAATFIAAGKLSGKTAEWTAKGELIKKTSERIIKDIKK
# B29: design_597_f3dcd2b3-c7aa-4b15-88bc-bbb8d01a18cd_2297_dldesign_0_cycle1_af2pred (protein)
# chain: MEEAEKLLKKAEEAAKKGDAETAKKLAEELRELSKKEKDKEKAAAYSEAAFEAKGYAFLAEIKQEKKKELE
# B30: design_597_f3dcd2b3-c7aa-4b15-88bc-bbb8d01a18cd_2381_dldesign_0_cycle1_af2pred (protein)
# chain: AAAEAAAAAAKAAAKAEAAKHLEKAFDLIADGGTVEEVEKEAEKAIEYAAKADEKYKKLAERTAKRIIENAKIAAKREEEN
# B31: design_597_f3dcd2b3-c7aa-4b15-88bc-bbb8d01a18cd_1719_dldesign_0_cycle1_af2pred (protein)
# chain: LEKNVKKAIEAAKKAIEAGKKAKEAGLEELAKEAIEKAKKAIEAAAKDKASGGETAKETANAAQEARQAKSEAESAIKKK
# B32: design_597_f3dcd2b3-c7aa-4b15-88bc-bbb8d01a18cd_1493_dldesign_0_cycle1_af2pred (protein)
# chain: AEAERARREAALAEAERRAAELIFAAVDEGTKVSNEEAAKVMEETRARIEALMDETGAAYDPERAAEIRDRATATMTRLAESYK
# B33: design_597_f3dcd2b3-c7aa-4b15-88bc-bbb8d01a18cd_1782_dldesign_0_cycle1_af2pred (protein)
# chain: MEEVKKKVAEAVQAGYRAAATLSKEEGKKLREETKELAKKLTELVKKSEELAGDPEKAKALADEATKIAEKAKEEYEKIDKA
# B34: design_598_15ab41e9-cad4-4381-8935-81f74b313fe8_127_dldesign_0_cycle1_af2pred (protein)
# chain: SAMDLLLEILDYNDEALKAAKEGNKEEMEKYIKKAFEIAEELGKKYGPEAEERAKRYVEKAKKEAEEIYKK
# B35: design_597_f3dcd2b3-c7aa-4b15-88bc-bbb8d01a18cd_2475_dldesign_0_cycle1_af2pred (protein)
# chain: MTPLEESAAKAQEAREEAAEKEQKGKLLAEKGNYKEGAKEYKKGAEELKKAAKFAEEAGDKEAAERLKKRAERLEKLAKEYEKKAK
# B36: design_597_f3dcd2b3-c7aa-4b15-88bc-bbb8d01a18cd_1020_dldesign_0_cycle1_af2pred (protein)
# chain: GHSEEGKEISEKIREISRIAKEAGKEIKKYPGGEELMKELGETRDKAIDEAAEGGLEEAKKALEKVKKAAKELLKKAKA
# B37: design_597_f3dcd2b3-c7aa-4b15-88bc-bbb8d01a18cd_2357_dldesign_0_cycle1_af2pred (protein)
# chain: NEEIKAKQLAGRLEALADSLKSAAEKAAKETKDPEKAKKLKEIAKEAEKAVEEAKKKIKEGKAEEAYKEGKEKVEKAKKEVEKIAKE
# B38: design_597_f3dcd2b3-c7aa-4b15-88bc-bbb8d01a18cd_2474_dldesign_0_cycle1_af2pred (protein)
# chain: MKADEEAAKKAAAARDTAFDKIAAGEDPQAAYDAAKAEMKKIAEEYGVSPETKEKIEKGIKALERFAAAAAKAAA
# Target: VTCN1, Q7Z7D3
# Sequence (Q7Z7D3 whole entry): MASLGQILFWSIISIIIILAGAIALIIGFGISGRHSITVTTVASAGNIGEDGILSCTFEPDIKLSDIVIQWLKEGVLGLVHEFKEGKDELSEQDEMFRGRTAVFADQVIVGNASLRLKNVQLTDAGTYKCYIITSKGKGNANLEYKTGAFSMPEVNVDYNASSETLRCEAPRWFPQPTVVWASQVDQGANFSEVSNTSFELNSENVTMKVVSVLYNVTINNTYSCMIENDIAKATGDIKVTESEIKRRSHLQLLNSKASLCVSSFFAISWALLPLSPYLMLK
row,Binder,binding in a display sort
1,B1,not found
2,B2,not found
3,B3,not found
4,B4,not found
5,B5,not found
6,B6,not found
7,B7,not found
8,B8,not found
9,B9,not found
10,B10,not found
11,B11,not found
12,B12,not found
13,B13,not found
14,B14,not found
15,B15,not found
16,B16,not found
17,B17,not found
18,B18,not found
19,B19,not found

row,Binder,binding in a display sort
1,B20,not found
2,B21,not found
3,B22,not found
4,B23,not found
5,B24,not found
6,B25,not found
7,B26,not found
8,B27,not found
9,B28,not found
10,B29,not found
11,B30,not found
12,B31,not found
13,B32,not found
14,B33,not found
15,B34,not found
16,B35,not found
17,B36,not found
18,B37,not found
19,B38,not found
